Screening results from PubChem BioAssay.
The list is not random: actives were taken first. Their share in the collection is about 4.3%.
GLP1R inv ag: qHTS of GLP-1 Receptor Inverse Agonists (Inhibition Mode); Glucagon-like peptide 1 receptor (Homo sapiens), P43220; HEK293 GLP-1R CRE-luciferase, luminescence, 24 h; GLP-1R form is constitutively active; Potency, µM (titrated, usually from 38.3 µM), inactives show at the highest dose activity change, negative = inhibition, hits mostly inhibitors; 410,000 compounds, 1.6% hits; AID 624417, 2012; further: potency means the concentration at half of the fitted maximal effect; on the % scale 0 is the no-effect control and ±100 the full control effect; nearly all actives have a fitted effect of over 55% in size
Target sequence (P43220 whole entry, looked up): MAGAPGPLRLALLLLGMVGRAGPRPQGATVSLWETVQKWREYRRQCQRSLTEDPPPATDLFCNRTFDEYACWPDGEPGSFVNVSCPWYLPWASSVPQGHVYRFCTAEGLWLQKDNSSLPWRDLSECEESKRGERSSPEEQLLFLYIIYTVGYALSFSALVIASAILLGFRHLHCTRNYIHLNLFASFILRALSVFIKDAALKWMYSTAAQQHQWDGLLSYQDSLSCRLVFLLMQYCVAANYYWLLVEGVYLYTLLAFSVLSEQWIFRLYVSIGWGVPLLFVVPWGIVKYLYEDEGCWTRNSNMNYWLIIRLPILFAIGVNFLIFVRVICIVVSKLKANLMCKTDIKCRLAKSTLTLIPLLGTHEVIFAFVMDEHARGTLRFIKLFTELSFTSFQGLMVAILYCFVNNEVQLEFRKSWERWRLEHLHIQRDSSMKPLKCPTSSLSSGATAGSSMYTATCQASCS
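Luminescence readout: a drop in cAMP-driven luciferase signal flags inverse agonism at a constitutively active GLP-1R stably expressed in HEK293. Compound exposure lasted 24 hr at 37 deg C, 5% CO2.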
GLP-1R agonist: qHTS of GLP-1 Receptor Agonists | HEK293 GLP-1R CRE-luciferase, luminescence, 4-6 h; cells express a hypersensitive GLP-1R form | Glucagon-like peptide 1 receptor (Homo sapiens), P43220 | Potency, µM (series often up to 45.6 µM), without a hit: top-dose activation, usual class: activators | AID 624172, 2012 | 380,000 compounds, 0.007% hits; further: potency means the concentration at half of the fitted maximal effect; % of control where 0% means no effect
DRD3 antagonist: qHTS of D3 Dopamine Receptor Antagonist: qHTS | D(3) dopamine receptor (Homo sapiens), P35462 | D3R cells, DiscoveRx beta-arrestin luminescence, antagonist mode; stronger effect = lower value | max response, negative = inhibition, % | 360,000 compounds, 2.5% hits; in the data active means max response below about -50%; inconclusive means no clear call, values can overlap the other calls; further: on the % scale 0 is the no-effect control and ±100 the full control effect
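Cells expressing the human receptor were seeded at 1500 cells/well, incubated overnight at 37 degrees C in 5% CO2, then exposed to library compounds with dopamine controls for 90 minutes at 37 degrees C before luminescent detection.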
DRD3 agonist: qHTS of D3 Dopamine Receptor Agonist: qHTS; D3R DiscoveRx beta-arrestin cells, luminescence, 90 min; max activation, %; D(3) dopamine receptor (Homo sapiens), P35462; 410,000 compounds, 0.58% hits; in the data active means max activation above about 30%; further: 0% is about no effect
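Agonist-mode cell screen: cells plated at 1500/well and incubated overnight at 37 °C, then exposed to library compounds for 90 min at 37 °C. Detection reagent was added for 30–60 min at room temperature, and luminescence was read.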
Numbers without * were called inactive; ? = inconclusive; . = no result shown. Unless noted, the call rests on the fitted dose curve; in most records, active means well fitted curve in the direction sought with a large enough effect; inconclusive means small, poorly fitted or top-dose-only effect, or another doubt; inactive means no such curve, though single readings can be large; an effect the other way counts as inactive or inconclusive.

SMILES	GLP1R inv ag	GLP-1R agonist	DRD3 antagonist	DRD3 agonist
CCN1CCCC(CO)(Cc2ccccc2)C1 (configuration not stated)	-6.9%	3.7%	16.0	-3.4
COc1ccc(C(=O)NCC(c2ccco2)N(C)C)cc1S(=O)(=O)NCc1ccc(Cl)cc1 (configuration not stated)	9.2%	-0.7%	-96.5*	-20.7
O=C(C1CCN(S(=O)(=O)c2cccc3nsnc23)CC1)N1CCc2ccccc21	?	-12.4%	-2.7	-4.2
CCc1cc2c(cc3c(=O)n(CC(=O)NC(C)c4ccccc4)ncn32)s1 (configuration not stated)	19.9%	.	.	10.7
Cc1ccc(OCCCCN(C)Cc2ccccc2)c(Br)c1	?	-2.2%	-54.6*	-15.8
Cc1cc(C)cc(NC(=O)C(C)N2Cc3ccccc3C2=O)c1 (configuration not stated)	14.6%	.	.	3.8
CCOC(=O)C1=C(CNCc2ccc(C)cc2)NC(=O)NC1c1cc(C)ccc1C (configuration not stated)	?	6.6%	22.1	22.8
Cc1cccc(S(=O)(=O)c2cn(Cc3ccccc3)c3cc(N4CCCCC4)c(F)cc3c2=O)c1	-2.4%	.	.	-10.0
Cc1nn(C)c(Cl)c1CN1CCC(CO)(CCOc2ccccc2)CC1	-31.5%	6.7%	-2.5	-8.2
OC(c1ccccc1)C1CN(Cc2ccccc2)CCC1(O)c1ccccc1 (configuration not stated)	-12.5%	-2.2%	-58.5*	-37.0
CCOC(=O)N1CCN(C(=O)Cn2nc(-c3ccc(Cl)cc3)ccc2=O)CC1	?	-3.6%	4.3	0.8
O=C(NCc1ccc(F)cc1)c1cc(C2CCCCN2S(=O)(=O)Cc2ccccc2)on1 (configuration not stated)	-28.5%	0.9%	-99.1*	-16.0
Cc1cc(C)c2c(-n3cccc3)c(C(=O)NCCc3ccccc3)sc2n1	6.7%	.	.	16.4
Brc1ccc(-c2ccc(CNCc3ccccn3)o2)cc1	-11.1%	-2.9%	-73.5*	-20.0
Cc1ccc(NC(=O)c2nc(S(=O)(=O)Cc3ccccc3C)ncc2Cl)cc1C	?	-8.8%	-73.7*	-31.8
CN(CC(=O)Nc1cccc(F)c1)C(=O)/C=C/c1ccc(Br)s1	?	14.0%	-27.9	-18.0
CCC(=O)N1CCc2cc(Br)cc(S(=O)(=O)CCC(=O)NCc3cccc(OC)c3)c21	-21.9%	.	.	-9.8
CCCSc1cc(N2CCCC2)nc(-c2ccccc2)n1	0.2%	-4.5%	15.9	-7.3
CCc1nc(C)c(-c2ccccc2)c(=O)[nH]1	5.3%	-5.5%	-93.8*	-6.8
O=C(CCCN1CCC(O)(c2ccc(Br)cc2)CC1)c1ccc(F)cc1	8.5%	-6.7%	-122.4*	-83.1
CC1=C(/C=C/C(C)=C\C=C\C(C)=C\C=C\C=C(C)\C=C\C=C(C)\C=C\C2=C(C)C[C@@H](O)CC2(C)C)C(C)(C)C[C@H](O)C1	.	-1.2%	.	.
O=S1(=O)CC(N2CCN(CC3CC3)CC2)CN1Cc1ccccc1 (configuration not stated)	-37.6%	4.2%	-61.4*	-7.4
COC(=O)c1ccccc1NC(=O)CN1CCCCCC1	?	17.3%	2.5	-3.9
CC(C)C[C@H](NC(=O)c1[nH]cnc1C(=O)N[C@@H](C)c1ccccc1)C(=O)OC(C)(C)C	10µM*	6.6%	?	-23.2
COc1ccc(CN2CCN(c3ccccn3)CC2)cc1OCc1ccccc1	?	0.6%	-69.3*	-19.9
SMILES	GLP1R inv ag	GLP-1R agonist	DRD3 antagonist	DRD3 agonist
Cn1c(CN2CCCC2)nc2cc(NS(=O)(=O)c3ccccc3)ccc21	-7.5%	-0.3%	-79.7*	-35.2
CC1Cc2cc(S(=O)(=O)NCc3ccc(Cl)cc3)ccc2N1C(=O)C1CCC1 (configuration not stated)	-5.2%	.	.	-2.9
CCOc1ccc(CNC(=O)c2ccc3c(Cl)c4c(nc3c2)CCCC4)cc1	-20.8%	0.3%	.	-6.9
CCCCCCCCN1[C@@H](CC(=O)O)c2cc(C(F)(F)F)ccc2S1(=O)=O	-14.6%	4.8%	5.0	12.9
OC1(c2ccccc2)CCN(Cc2ccccc2)CC1	-45.5%	-0.2%	-80.4*	-16.5
COC(=O)[C@]12CCC(C)(C)C[C@@H]1[C@@H]1C(=O)C=C3[C@@]4(C)C=C(C#N)C(=O)C(C)(C)[C@@H]4CC[C@@]3(C)[C@]1(C)CC2	.	5.0%	.	.
Cc1c(CCNC(=O)c2ccco2)sc2nc(-c3ccc(F)cc3)nn12	0.4%	.	.	7.1
O=C(Cc1cccc(NC(=O)C2CCCN(C(=O)CCc3ccccc3)C2)c1)Nc1ccc(C(=O)N2CCCCC2)cc1 (configuration not stated)	-15.8%	4.4%	-51.6*	-33.9
S=C(NCCC(c1ccccc1)c1ccccc1)Nc1cccc(Cl)c1	11.2µM*	-4.4%	2.7	-2.6
Cc1ccc(S(=O)(=O)N(C)C)cc1NC(=O)COC(=O)/C(=C/c1ccc(F)cc1)c1cccs1	10µM*	-1.1%	?	-1.6
O=[N+]([O-])c1ccc(OCCCCN2CCCCC2)cc1	-11.6%	-3.1%	-57.7*	-12.1
COc1cc(CCCN2C(N)=NC[C@H]2Cc2ccc(O)cc2)cc(OC)c1OC	15.7%	2.6%	0.2	5.4
Cc1ccc(OCCNC(=O)c2cccc(S(=O)(=O)NCc3ccccc3)c2)cc1	5.01µM*	3.6%	6.3	-12.6
c1ccc2c(NCC3CCCO3)nc(N3CCOCC3)nc2c1 (configuration not stated)	-2.9%	3.2%	-3.3	3.0
COc1ccc(/C=C/C(=O)c2ccc([N+](=O)[O-])o2)cc1OC	18.8%	-15.4%	?	-28.8
CCOC(=O)C1(Cc2ccc(OC)cc2)CCN(C(=O)CCn2cccn2)CC1	34.3%	11.6%	-17.9	3.7
O=C(CNC1CCCCCC1)Nc1ccccc1N1CCCCC1	?	-10.6%	-63.7*	-1.6
CCN(CC)C(=O)c1sc2c(c1C)c(=O)n(-c1ccc(OC)cc1OC)c(=O)n2CC(=O)c1ccc(Cl)cc1	-3.0%	.	.	8.6
Cc1ccc(-c2nnc(N3CCC(C)CC3)c3ccccc23)cc1	?	-0.3%	3.6	-1.6
N#Cc1cn(CC(=O)N2CCCC2)c2ccccc12	-10.0%	-9.5%	-8.2	3.8
Cc1ccc2nc(N3CCN(CCO)CC3)nc(-c3ccccc3)c2c1	6.31µM*	21.3%	?	-25.5
O=C(C1CCCN(S(=O)(=O)c2cccc3nonc23)C1)N1CCN(c2cccc(C(F)(F)F)c2)CC1 (configuration not stated)	9.2%	-2.0%	.	-7.6
Cc1ccc(C)c(OCC(O)CN2CCc3ccccc3C2)c1C (configuration not stated)	8.91µM*	19.1%	-115.1*	-15.8
CC(=O)NC(=S)Nc1cccc([N+](=O)[O-])c1	9.9%	-1.2%	4.9	-0.2
CC[C@@H]1/C=C(\C)C[C@H](C)C[C@H](OC)[C@H]2O[C@@](O)(C(=O)C(=O)N3CCCC[C@H]3C(=O)O[C@H](/C(C)=C/[C@@H]3CC[C@@H](Cl)[C@H](OC)C3)[C@H](C)[C@@H](O)CC1=O)[C@H](C)C[C@@H]2OC	.	.	.	-2.8
O=C(NC(=S)Nc1ccc(CN2CCOCC2)cc1)c1ccccc1[N+](=O)[O-]	10.5%	3.9%	-107.2*	-11.3
CCOC(=O)N1CC=C2C(C#N)=C(N)C(C#N)(C#N)[C@H](c3ccc(OCC)c(OCC)c3)[C@H]2C1	-2.0%	2.1%	8.1	1.3
O=C1N[C@H](Cc2ccccc2)COC(=O)[C@@H](Cc2ccc(F)cc2)C/C=C\C[C@H]1CC(=O)N(CCO)Cc1ccccc1	?	4.3%	20.2	-14.3
